{
  "source": "the antibiotic and cytotoxicity screens of Wong et al. (2023)",
  "note": "The whole screen tested about 39,000 compounds, of which about 3,300 (8.5%) were called active. This is one part of a sample in which actives are shown more often than they occur.",
  "data": [
    {"test_system": "HepG2", "assay": "cytotoxicity call (relative viability < 0.9)", "conditions": "10 µM", "values": [
      {"compound": "C[C@H]1CCCCO[C@H](CN(C)C(=O)c2ccccc2)[C@@H](C)CN([C@@H](C)CO)C(=O)c2cc(NC(=O)NC3CCCCC3)ccc2O1", "cytotoxicity call": "inactive"},
      {"compound": "CC(=O)Nc1c(C)[nH]c2ncnn2c1=O", "cytotoxicity call": "active"},
      {"compound": "COc1ccc([Si](C)(C)[C@H]2[C@H](CC(=O)N(CCO)Cc3ccccc3)O[C@@]3(C(=O)N(Cc4ccc(N5C(=O)c6cccc7cccc5c67)cc4)c4ccccc43)[C@@H]2C)cc1", "cytotoxicity call": "active"},
      {"compound": "C[C@@H]1CCCCO[C@@H](CN(C)C(=O)c2ccccc2)[C@H](C)CN([C@H](C)CO)C(=O)c2cc(NC(=O)Nc3ccc4c(c3)OCO4)ccc2O1", "cytotoxicity call": "inactive"},
      {"compound": "COc1cccc(S(=O)(=O)Nc2ccc3c(c2)[C@H]2C[C@@H](CC(=O)NCc4ccccc4F)O[C@H](CO)[C@H]2O3)c1", "cytotoxicity call": "inactive"},
      {"compound": "COc1cc(OC)c([C@@H]2c3c(n(C)c(=O)n(C)c3=O)N=C3COC(=O)C32)cc1OC", "note": "(some centres not stated)", "cytotoxicity call": "inactive"},
      {"compound": "COc1ccc(NC(=O)Nc2ccc3c(c2)C(=O)N([C@H](C)CO)C[C@H](C)[C@H](CN(C)C(=O)NC2CCCCC2)OCCCC[C@H](C)O3)cc1", "cytotoxicity call": "inactive"},
      {"compound": "C[C@@H]1CN([C@@H](C)CO)C(=O)c2cccc(NC(=O)Nc3ccccc3)c2O[C@@H]1CN(C)Cc1ccc(Oc2ccccc2)cc1", "cytotoxicity call": "active"},
      {"compound": "COCC(=O)Nc1ccc2c(c1)C(=O)N(C)C[C@H](OC)[C@H](C)CN(C(=O)Cc1cccnc1)[C@H](C)CO2", "cytotoxicity call": "inactive"},
      {"compound": "C[C@@H]1CN([C@@H](C)CO)C(=O)c2cccc(NS(=O)(=O)c3cn(C)cn3)c2O[C@H]1CN(C)C(=O)NC1CCCCC1", "cytotoxicity call": "inactive"},
      {"compound": "O=c1cc[nH]c(C(F)(F)F)n1", "cytotoxicity call": "inactive"},
      {"compound": "C[C@@H]1CN([C@H](C)CO)C(=O)c2cc(NC(=O)c3ccncc3)ccc2O[C@@H]1CN(C)Cc1ccc(Oc2ccccc2)cc1", "cytotoxicity call": "inactive"},
      {"compound": "C[C@H](CO)N1C[C@H](C)[C@H](CN(C)Cc2ccccc2)Oc2ccc(NC(=O)Nc3cccc4ccccc34)cc2C1=O", "cytotoxicity call": "inactive"},
      {"compound": "C(=N\\c1cc(-c2ccccc2)nn1-c1ccccc1)/c1ccccc1", "cytotoxicity call": "inactive"},
      {"compound": "C[C@@H]1CN([C@H](C)CO)C(=O)CCCn2nncc2CO[C@@H]1CN(C)S(=O)(=O)c1cccc(C#N)c1", "cytotoxicity call": "inactive"},
      {"compound": "C[C@@H]1CN([C@H](C)CO)C(=O)c2cc(NC(=O)Cc3cn(C)c4ccccc34)ccc2O[C@@H]1CN(C)S(C)(=O)=O", "cytotoxicity call": "inactive"},
      {"compound": "CCS(=O)(=O)Nc1ccc2c(c1)C(=O)N(C)[C@H]1CC[C@@H](CC(=O)NCc3ccccc3F)O[C@@H]1CO2", "cytotoxicity call": "inactive"},
      {"compound": "C[C@H]1CCCCO[C@@H](CN(C)CC2CCCCC2)[C@@H](C)CN([C@@H](C)CO)C(=O)c2cc(NC(=O)Nc3ccccc3)ccc2O1", "cytotoxicity call": "active"},
      {"compound": "C[C@H](CO)N1C[C@H](C)[C@H](CN(C)Cc2ccc(C(F)(F)F)cc2)Oc2ccc(NC(=O)Nc3ccccc3)cc2C1=O", "cytotoxicity call": "active"},
      {"compound": "CC(C)NC(=O)Nc1ccc2c(c1)C(=O)N([C@@H](C)CO)C[C@@H](C)[C@H](CN(C)Cc1ccc(Oc3ccccc3)cc1)O2", "cytotoxicity call": "inactive"},
      {"compound": "C[C@@H]1CN([C@@H](C)CO)C(=O)c2cc(NC(=O)NC3CCCCC3)ccc2O[C@H]1CN(C)Cc1ccc(-c2ccccc2)cc1", "cytotoxicity call": "inactive"},
      {"compound": "C[C@@H]1CN([C@H](C)CO)S(=O)(=O)c2ccc(C#Cc3cccnc3)cc2O[C@H]1CN(C)C(=O)CN(C)C", "cytotoxicity call": "inactive"},
      {"compound": "COc1ccc(S(=O)(=O)Nc2ccc3c(c2)C(=O)N([C@@H](C)CO)C[C@H](C)[C@@H](CN(C)C(=O)Nc2ccc(C(F)(F)F)cc2)OCCCC[C@@H](C)O3)cc1", "cytotoxicity call": "active"},
      {"compound": "C[C@@H]1CCCCO[C@@H](CN(C)CC2CCCCC2)[C@H](C)CN([C@@H](C)CO)C(=O)c2cc(NS(=O)(=O)c3ccc(Cl)cc3)ccc2O1", "cytotoxicity call": "inactive"},
      {"compound": "CC(C)c1c(C(=O)Nc2ccccc2)c(-c2ccccc2)c(-c2ccc(F)cc2)n1CCC(O)CC(O)CC(=O)[O-].[Ca+2]", "note": "(configuration not stated)", "cytotoxicity call": "inactive"},
      {"compound": "C[C@H](CO)N1C[C@H](C)[C@@H](CN(C)Cc2ccc(Oc3ccccc3)cc2)Oc2ncc(-c3ccncc3)cc2C1=O", "cytotoxicity call": "inactive"},
      {"compound": "C[C@@H]1CCCCO[C@@H](CN(C)S(=O)(=O)c2ccccc2)[C@@H](C)CN([C@@H](C)CO)C(=O)c2cc(NS(=O)(=O)c3cn(C)cn3)ccc2O1", "cytotoxicity call": "inactive"},
      {"compound": "COc1ccc(NC(=O)Nc2ccc3c(c2)C(=O)N([C@H](C)CO)C[C@H](C)[C@H](CN(C)Cc2ccncc2)OCCCC[C@H](C)O3)cc1", "cytotoxicity call": "inactive"},
      {"compound": "C[C@H](CO)N1C[C@H](C)[C@@H](CN(C)C(=O)Nc2ccc(C(F)(F)F)cc2)Oc2ccc(NC(=O)Nc3ccc(F)cc3)cc2C1=O", "cytotoxicity call": "active"},
      {"compound": "C[C@@H]1CN([C@H](C)CO)C(=O)c2cc(NS(=O)(=O)c3ccc(F)cc3)ccc2O[C@@H]1CN(C)Cc1ccc(Oc2ccccc2)cc1", "cytotoxicity call": "active"},
      {"compound": "C[C@@H]1CCCCO[C@H](CN(C)C(=O)C2CCCCC2)[C@H](C)CN([C@H](C)CO)C(=O)c2cc(NC(=O)NC3CCCCC3)ccc2O1", "cytotoxicity call": "inactive"},
      {"compound": "CC(C)NC(=O)Nc1ccc2c(c1)CC(=O)N([C@H](C)CO)C[C@@H](C)[C@H](CN(C)Cc1ccc(C(=O)O)cc1)O2", "cytotoxicity call": "inactive"},
      {"compound": "COCC#Cc1ccc([C@H]2[C@H](CO)N3C(=O)CN(C(=O)c4ccncc4)C[C@@H]23)cc1", "cytotoxicity call": "inactive"},
      {"compound": "C[C@H](CO)N1C[C@H](C)[C@@H](CN(C)Cc2cccc3c2OCCCO3)OCc2cnnn2CCCC1=O", "cytotoxicity call": "inactive"},
      {"compound": "Cc1ccc(S(=O)(=O)N(C)C[C@H]2Oc3c(NC(=O)c4cnccn4)cccc3C(=O)N([C@@H](C)CO)C[C@@H]2C)cc1", "cytotoxicity call": "inactive"},
      {"compound": "CNC(=O)[C@@H](c1ccccc1)N1CCc2cc(OC)c(OC)cc2[C@@H]1CCc1ccc(C(F)(F)F)cc1", "cytotoxicity call": "inactive"},
      {"compound": "O=C(N[C@H](c1ccc(Cl)cc1)c1ccccn1)C1CCN(CCOc2ccc(Cl)cc2Cl)CC1", "cytotoxicity call": "inactive"},
      {"compound": "C[C@@H]1CN([C@@H](C)CO)C(=O)c2cc(NC(=O)NC3CCCCC3)ccc2O[C@H]1CN(C)Cc1ccc(Oc2ccccc2)cc1", "cytotoxicity call": "inactive"},
      {"compound": "COc1ccc(NC(=O)Nc2ccc3c(c2)C(=O)N([C@H](C)CO)C[C@@H](C)[C@H](CN(C)Cc2ccc(C(F)(F)F)cc2)OCCCC[C@H](C)O3)cc1", "cytotoxicity call": "inactive"},
      {"compound": "CC(C)[Si]1(C(C)C)OCc2cc(-c3ccc(-c4ccc(Cl)c(Cl)c4)o3)nc(-c3ccc(Oc4ccccc4)cc3)c21", "cytotoxicity call": "inactive"},
      {"compound": "C=C1C(=O)OC2C1CCC(C)=CCCC1(C)OC21", "note": "(configuration not stated)", "cytotoxicity call": "active"},
      {"compound": "O=C(C1CCC1)N1CCOCC1", "cytotoxicity call": "inactive"},
      {"compound": "CSc1ncc(C(=O)NN)n1C", "cytotoxicity call": "inactive"},
      {"compound": "COc1ccc(CN(C)C[C@@H]2OCCCC[C@H](C)Oc3ccc(NC(=O)Nc4cccc5ccccc45)cc3C(=O)N([C@@H](C)CO)C[C@@H]2C)cc1", "cytotoxicity call": "inactive"},
      {"compound": "C[C@H]1CN([C@@H](C)CO)C(=O)c2cccc(NC(=O)C3CCCCC3)c2O[C@H]1CN(C)Cc1ccc(Cl)c(Cl)c1", "cytotoxicity call": "inactive"},
      {"compound": "O=S1(=O)CO[C@@H](c2ccccc2)CN1", "cytotoxicity call": "inactive"},
      {"compound": "C[C@@H]1CCCCO[C@H](CN(C)Cc2ccc3c(c2)OCO3)[C@H](C)CN([C@H](C)CO)C(=O)c2cc(NS(=O)(=O)c3ccc(Cl)cc3)ccc2O1", "cytotoxicity call": "inactive"},
      {"compound": "Cc1ccc(S(=O)(=O)N[C@H](C(=O)NCCn2cc(CCC(=O)NO)nn2)C(C)C)cc1", "cytotoxicity call": "inactive"},
      {"compound": "Cc1noc(C)c1NC(=O)Nc1ccc2c(c1)C(=O)N([C@@H](C)CO)C[C@H](C)[C@@H](CN(C)C(=O)Nc1ccc(F)cc1)OCCCC[C@@H](C)O2", "cytotoxicity call": "inactive"},
      {"compound": "COc1ccc(S(=O)(=O)N(C)C[C@H]2OCCCC[C@H](C)Oc3ccc(NC(=O)Nc4ccccc4)cc3C(=O)N([C@@H](C)CO)C[C@@H]2C)cc1", "cytotoxicity call": "inactive"},
      {"compound": "C[C@@H]1CN([C@@H](C)CO)C(=O)c2cc(NC(=O)Nc3ccc(C(F)(F)F)cc3)ccc2O[C@@H]1CN(C)C(=O)Nc1ccc2c(c1)OCO2", "cytotoxicity call": "active"},
      {"compound": "Cc1ccc(S(=O)(=O)Nc2ccc3c(c2)C(=O)N([C@H](C)CO)C[C@@H](C)[C@H](CN(C)C(=O)Nc2cccc4ccccc24)O3)cc1", "cytotoxicity call": "active"},
      {"compound": "COc1ccc(NC(=O)Nc2cccc3c2O[C@@H](CN(C)Cc2ccc(-c4ccccc4)cc2)[C@@H](C)CN([C@@H](C)CO)C3=O)cc1", "cytotoxicity call": "inactive"},
      {"compound": "C[C@@H]1CN([C@@H](C)CO)C(=O)c2cc(NS(=O)(=O)c3cccs3)ccc2O[C@@H](C)CCCCO[C@H]1CN(C)C(=O)Nc1ccc(F)cc1", "cytotoxicity call": "inactive"},
      {"compound": "C[C@H](CO)N1C[C@H](C)[C@@H](CN(C)Cc2ccc(Oc3ccccc3)cc2)Oc2ccc(NS(=O)(=O)c3ccccc3)cc2C1=O", "cytotoxicity call": "inactive"},
      {"compound": "C[C@@H]1CN([C@H](C)CO)C(=O)c2cc(NC(=O)NC3CCCCC3)ccc2O[C@@H](C)CCCCO[C@@H]1CN(C)C(=O)c1ccccc1", "cytotoxicity call": "inactive"},
      {"compound": "C[C@@H]1CN([C@@H](C)CO)C(=O)c2cc(NS(=O)(=O)c3cccs3)ccc2O[C@@H](C)CCCCO[C@@H]1CN(C)S(=O)(=O)c1cn(C)cn1", "cytotoxicity call": "inactive"}
    ]}
  ]
}
